Results reported in ChEMBL document CHEMBL1157539, “Thousands of chemical starting points for antimalarial lead identification” (Nature, 2010).

What was measured:
Type in all cases: functional
[1] = tested on: Plasmodium falciparum; experiment: GSK_TCMDC: Inhibition of Plasmodium falciparum 3D7 in whole red blood cells, using parasite LDH activity as an index of growth. Test compounds present at 2uM
[2] = tested on: Plasmodium falciparum; experiment: GSK_TCMDC: Inhibition of Plasmodium falciparum Dd2 in whole red blood cells, using parasite LDH activity as an index of growth. Test compounds present at 2uM
[3] = tested on: HepG2; experiment: GSK_TCMDC: Percent inhibition of human HepG2 cell line. Test compounds present at 10uM.

Structure (SMILES)	Inhibition [1] [%]	Inhibition [2] [%]	Inhibition [3] [%]
CCCC(C)Nc1nc(C)cc(NCCC(=O)Nc2ccccc2)n1.O=C(O)C(F)(F)F (stereo not drawn)	96	11	12
O=C(N[C@@H](Cc1ccccc1)C(=O)NC1CCCCC1)c1ccc(O)c(-c2ccc(Cl)c(Cl)c2)c1	98	99	0
CCCCc1cc(NCc2ccncc2)nc(Nc2ccc(OC)cc2)n1	93	22	11
O=C(Nc1ccc(-c2ccc(-c3nc4ccccc4[nH]3)s2)cc1)Nc1ccc(Cl)c(Cl)c1	100	99	89
CS(=O)(=O)Nc1ccc(-c2ccc3ccnc(N)c3c2)cc1.O=C(O)C(F)(F)F	85	75	31
Cn1nc(-c2cccc(CN[C@@H]3CCc4ccc(O)cc43)c2)c2cnc(NC3CCCC3)nc21	100	76	6
CCOc1cc(N)c2nc3ccc([N+](=O)[O-])cc3cc2c1	100	78	73
Br.N=C(N)Nc1nc(-c2cccc(NC(=O)C(F)(F)F)c2)cs1	94	24	0
CC1CCCCC1N(C)C1CCN(CCCNC(=O)C=Cc2ccc(Cl)cc2Cl)CC1 (stereo not drawn)	100	59	53
O=C(CN(c1cccc(C(F)(F)F)c1)S(=O)(=O)c1ccc(Cl)cc1)NCCC(c1ccccc1)c1ccccc1	94	50	14
O=C(NCCCN1CCC(N2CCCCC2)CC1)c1ccc2nc(N3CCCCC3)sc2c1	89	20	11
CC(=O)Nc1nc(C(=O)Nc2ccc(-c3ccc(-c4nc5cccc(C)c5[nH]4)cc3)cc2)cs1	100	53	42
Cn1nc(-c2ccc(CN[C@@H]3CCc4ccc(O)cc43)cc2)c2cnc(NC3CCCC3)nc21	97	8	12
O=C(O)C(F)(F)F.O=S(=O)(/C=C/c1ccccc1)N(Cc1ccc(-c2ccc(CNCCc3ccccc3)cc2)cc1)CC1CCCCN1 (stereo not drawn)	100	96	99
Cc1cc(N2CCN(CC3CCN(C)CC3)CC2)nc(Nc2ccc(Br)cc2)n1	100	100	31
CCNC[C@@H](O)[C@H](Cc1ccccc1)NC(=O)c1cc2c3c(c1)c(CC)cn3CCS(=O)(=O)N2C.O=CO	99	65	0
CCOc1ccc(-c2nonc2NC(=O)c2ccccc2F)cc1OCC	90	100	0
CC1(C)[C@H]2CC[C@@H](CNc3nc(NCC(=O)Nc4ccc5ccccc5c4)nc(N4CCC(N5CCCC5)CC4)n3)[C@@H]1C2	93	20	6
CC(C)CC(NC(=O)c1cccc(OCCN2CCOCC2)c1)C(=O)NC(/C=N/NC(=O)c1ccccc1)CCc1ccccc1 (stereo not drawn)	96	88	0
CC(=O)O.COc1ccc(CNc2ccc3nc(N)nc(N)c3c2)cc1	99	84	39
Oc1ccc(-c2nc(-c3ccc4oc5ccc(-c6[nH]c(-c7ccc(O)cc7)nc6-c6ccccc6)cc5c4c3)c(-c3ccccc3)[nH]2)cc1	84	71	0
CCCN(Cc1nnc(-c2ccco2)o1)C(=O)C1CCN(c2ncc(C(F)(F)F)cc2Cl)CC1	98	92	19
O=C(NCCc1ccccc1)N(Cc1cccc(-c2ccc(CNCCc3ccccc3)cc2)c1)C1CCN(Cc2ccccc2)CC1.O=C(O)C(F)(F)F	90	91	94
NCC1CCCN1Cc1ccc(-c2ccc(-c3nc4ccccc4[nH]3)s2)cc1.O=C(O)C(F)(F)F (stereo not drawn)	98	97	17
Cc1cc(N(C)C)nc(Nc2ccc(NC(=O)c3c(F)cccc3F)cc2)n1	94	45	50
CCNc1cc(C(=O)N[C@@H](Cc2ccccc2)[C@H](O)CN[C@@H](C)c2ccccc2)cc(N2CCCC2=O)c1	98	96	7

Structure (SMILES)	Inhibition [1] [%]	Inhibition [2] [%]	Inhibition [3] [%]
Cc1c(S(=O)(=O)Nc2cccc(CCN3CCCCC3CCN3CCCC3)c2)sc2ccc(Cl)cc12 (stereo not drawn)	93	10	22
Cc1ccc(NC(=O)Nc2ccc(Cn3ncc(N4CCCNCC4)c(Cl)c3=O)cc2)cc1.O=C(O)C(F)(F)F	84	13	35
CC(C)CCn1c(Sc2ccc(C#N)c([N+](=O)[O-])c2)nnc1-c1ccc(Cl)cc1	90	39	25
CC(C)C[C@H](NC(=O)c1cc2ccccc2s1)C(=O)N[C@H]1CCN(Cc2ccc(OCCCN(C)C)c(Cl)c2)C1.O=C(O)C(F)(F)F	100	89	83
Cl.Nc1cc(C(F)(F)F)ccc1Cl	97	0	8
CN(C)CCOc1cc(NC(=O)/C=C/c2cccc3ccccc23)ccc1I	98	7	55
Cc1cc(C)cc(OCC(O)CN(Cc2cc(Cl)cc(Cl)c2)C(=O)Nc2ccc([N+](=O)[O-])cc2)c1 (stereo not drawn)	95	38	0
Cc1cc(OCCN2CCCCC2)ccc1NC(=O)c1cccc2c(=O)n(Cc3ccc(Cl)cc3)cnc12	88	56	100
Cc1cccc(NC(=O)Nc2cccc(-c3ccc(-c4nc5cc(C(F)(F)F)ccc5[nH]4)cc3)c2)c1	100	94	44
O=C(Nc1cccc(-c2nn3ccccc3c2-c2ccnc(Nc3ccccc3)n2)c1)c1c(F)cccc1F	98	98	69
COc1ccc2c(c1)S(=O)(=O)N=C(N1CCCC1c1ccc(Cl)c(Cl)c1)N2C.O=C(O)C(F)(F)F (stereo not drawn)	89	19	0
Cc1ccc(C2CCN(CCCCNC(=O)c3ccc(NC(=O)c4ccc(Cl)cc4)cc3)CC2)c(OCC2CC2)c1.Cl	100	95	63
Cl.Nc1c(C(=O)NCCCCN2CCN(c3nsc4ccccc34)CC2)sc2ccccc12	86	0	26
CCN(CC)CCCC(C)N/C(=N\c1ccccc1Br)Nc1ccc(C#N)cc1O (stereo not drawn)	89	0	4
CC1(C)NC(N)=NC(=N)N1OCOc1cc(Cl)c(Cl)cc1Cl.Cl	96	98	66
CC(C)(C)C(=O)Nc1ccc(N2CCN(C(c3ccccc3)c3ccccc3)CC2)c(Cl)c1	92	94	0
O=C(/C=C/c1ccc(Cl)c(Cl)c1)NCCCCCCN1CCCN(C(=O)Nc2ccc(C(F)(F)F)cc2)CC1	100	25	47
CN(C)CCOc1ccc2nc(-c3cccc(OCc4ccccc4)c3)[nH]c2c1C#N	100	86	48
Cc1cccc2sc(N(CCCn3ccnc3)C(=O)C=Cc3cccs3)nc12.Cl	91	9	0
CC(C)(C)CNc1noc(-c2sccc2Br)n1	82	71	4
Cc1ccc2c(N/N=C/c3cccc([N+](=O)[O-])c3)cc(C)nc2c1	100	97	33
COc1ccc2nccc([C@@H](O)CN3CCC(NCc4cc5cc([N+](=O)[O-])ccc5[nH]4)CC3)c2c1.O=C(O)C(=O)O	99	57	29
O=C(NCCN1CCCC1)c1ccc(-c2cccc(-c3nc4cc(F)ccc4[nH]3)c2)cc1	100	2	29
Cl.Oc1ccc(Nc2nc(N3CCCC3)c3ccccc3n2)cc1	100	100	10
COc1ccc(CNCCc2cccs2)cc1-c1ccc(S(=O)(=O)NCCN2CCCC2)cc1.O=C(O)C(F)(F)F	99	30	30
